Each structure is given as a SMILES string. Values without a mark were called inactive. Active and inactive are the calls of the source. Cut-off read from the data, not from the text of the source: active = inhibition above about 50%; inactive = the rest.

What is called inhibition is the change of the read-out against control, counted positive when it falls.

The target in the test is Prolyl endopeptidase-like (Mus musculus) (UniProt Q8C167). The experiment in a line: mouse PREPL enzyme inhibition by screening hits – biochemical, gel-based competitive ABPP, fluorescence, HTS hits, PREPL inhibitor project (AID 624481). Conditions: purified mouse PREPL, at 20 µM, hits give high values.
Prolyl endopeptidase-like (Mus musculus), sequence (Q8C167 whole entry, looked up): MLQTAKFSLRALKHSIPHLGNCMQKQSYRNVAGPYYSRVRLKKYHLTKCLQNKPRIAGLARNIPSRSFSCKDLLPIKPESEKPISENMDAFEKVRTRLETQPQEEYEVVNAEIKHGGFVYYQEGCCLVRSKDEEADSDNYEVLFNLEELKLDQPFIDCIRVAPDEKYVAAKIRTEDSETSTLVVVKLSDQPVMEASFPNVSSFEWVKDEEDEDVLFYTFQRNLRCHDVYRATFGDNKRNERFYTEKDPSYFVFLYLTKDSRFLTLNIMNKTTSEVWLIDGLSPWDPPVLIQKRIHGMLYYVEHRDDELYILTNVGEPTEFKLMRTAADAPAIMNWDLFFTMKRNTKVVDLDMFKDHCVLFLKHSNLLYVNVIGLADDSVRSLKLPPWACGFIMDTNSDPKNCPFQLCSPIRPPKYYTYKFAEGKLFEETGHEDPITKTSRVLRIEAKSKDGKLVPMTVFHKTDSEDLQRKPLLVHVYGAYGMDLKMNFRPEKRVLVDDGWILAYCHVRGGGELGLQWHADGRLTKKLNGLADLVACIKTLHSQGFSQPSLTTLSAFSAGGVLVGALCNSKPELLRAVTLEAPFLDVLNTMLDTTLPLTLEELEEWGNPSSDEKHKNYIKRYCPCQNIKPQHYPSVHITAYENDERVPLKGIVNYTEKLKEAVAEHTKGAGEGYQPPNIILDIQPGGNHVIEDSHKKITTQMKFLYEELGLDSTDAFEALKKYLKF
As for `c1ccc(CCNc2nc(-c3ccccn3)nc3ccccc23)cc1`, the inhibition is -127%. Next, `CCN1/C(=C\c2ccc3ccccc3[n+]2CC)Sc2cc(C)ccc21`: 50% (active); `O=S(=O)(c1ccc(-c2csc(=Nc3ccccc3)n2CCCN2CCOCC2)cc1)N1CCOCC1`: 57% (active).

Consider `COc1ccc(Cn2c(SCc3ccccc3C)nc3cc(OC)c(OC)cc3c2=N)cc1`, for which the inhibition is 52% (active). Next, `COc1cccc(C2CC(c3ccc(C)cc3)Nc3nc(N)nn32)c1` (stereo not drawn): -27%; `CCN(CC)c1ccc(-c2sc(Nc3ccccc3)n[n+]2-c2ccc(F)cc2)cc1`: -94%; `C#CCOCCOCCOCCNc1nc(N2CCN(C(=O)[C@H](Cc3cc4ccccc4[nH]3)n3cc([C@@H](N)C(C)CC)nn3)CC2)nc(N2CCN(C(=O)[C@H](Cc3cc4ccccc4[nH]3)n3cc([C@@H](N)Cc4ccc(O)cc4)nn3)CC2)n1` (stereo partly drawn): -104%. As for `COc1ccc(N2CCN(c3ccc4nnc(CCC(=O)Nc5ccc(C)cc5)n4n3)CC2)cc1`, the figure is -20%. As for `CN(CC(=O)Nc1ccccc1Cl)C(=O)c1cccc(S(=O)(=O)N2CCN(Cc3ccccc3)CC2)c1`, the figure is -6%. As for `Nc1nn(-c2ccccc2)c(N)c1N=Nc1ccc2c(c1)OCO2`, the inhibition is 17%. Consider `c1ccc(CNc2nc(-c3ccccn3)nc3ccccc23)cc1`, for which the inhibition was -89%. As for `COc1ccc(C)cc1Nc1n[n+](-c2ccccc2)c(-c2ccc(N(C)C)cc2)s1`, the figure is -72%; as for `CCC(=O)c1ccc2c(c1)N(CCCN(C)C)c1ccccc1S2`, 9%.

Source of the values: PubChem BioAssay AID624481 (The Scripps Research Institute Molecular Screening Center, 2012).
